Compounds with a hit are over-represented: about 2.8% of the library has one in this group of screens.
IP6K1 inh = Primary qHTS assay for small molecule inhibitors of Inositol hexaphosphate kinase 1 (IP6K1) | Inositol hexakisphosphate kinase 1 (Homo sapiens), Q92551 | IP6K1 kinase, ADP-Glo luminescence, 2 h; stronger effect = lower value | activity change, % (series mostly up to about 58 µM) | 140,000 tested, 0.81% active; in the data active means activity change below about -25%; further: on the % scale 0 is the no-effect control and ±100 the full control effect
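ADP-Glo luminescence measures ADP made by human IP6K1 during a 2 h RT reaction with ATP/IP6 (mix at 1.3 mM/130 uM); top library doses 57.5 and 19.1 uM final.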
SNCA viab count = GF-AFC viability counterscreen for inhibitors of alpha-synuclein gene (SNCA) expression; HEK-293-SNCA-luc viability, GF-AFC fluorescence, 24 h; Potency, µM (series often up to 57.1 µM), for inactives: at the top dose activity change, negative = cytotoxicity, most hits filed as cytotoxic; 150,000 tested, 0.12% active;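 further: potency means the concentration at half of the fitted maximal effect; 0% = DMSO-treated cells and -100% = medium-only wells without cells; nearly all actives have a fitted effect of over 30% in size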
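Cytotoxicity counterscreen: after 24 h compound treatment of genome-edited SNCA-luciferase HEK-293 cells, live-cell protease substrate GF-AFC read by fluorescence after 30 min; activity scaled between DMSO (0%) and medium-only (-100%), curves Hill-fitted.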
KDM5B inhibitor = Primary screen for KDM5B Histone Demethylases FDH-coupled qHTS | Lysine-specific demethylase 5B (Homo sapiens), Q9UGL1 | KDM5B demethylase, FDH-coupled NADH fluorescence (FDH is formaldehyde dehydrogenase) | Potency, µM (highest dose often 57.7 µM), usual class: inhibitors | 220,000 tested, 2.6% active | AID 1347165, 2019; further: potency means the concentration at half of the fitted maximal effect; 0% is about no effect; nearly all actives have a fitted effect of over 70% in size
Target sequence (Q9UGL1 whole entry, looked up): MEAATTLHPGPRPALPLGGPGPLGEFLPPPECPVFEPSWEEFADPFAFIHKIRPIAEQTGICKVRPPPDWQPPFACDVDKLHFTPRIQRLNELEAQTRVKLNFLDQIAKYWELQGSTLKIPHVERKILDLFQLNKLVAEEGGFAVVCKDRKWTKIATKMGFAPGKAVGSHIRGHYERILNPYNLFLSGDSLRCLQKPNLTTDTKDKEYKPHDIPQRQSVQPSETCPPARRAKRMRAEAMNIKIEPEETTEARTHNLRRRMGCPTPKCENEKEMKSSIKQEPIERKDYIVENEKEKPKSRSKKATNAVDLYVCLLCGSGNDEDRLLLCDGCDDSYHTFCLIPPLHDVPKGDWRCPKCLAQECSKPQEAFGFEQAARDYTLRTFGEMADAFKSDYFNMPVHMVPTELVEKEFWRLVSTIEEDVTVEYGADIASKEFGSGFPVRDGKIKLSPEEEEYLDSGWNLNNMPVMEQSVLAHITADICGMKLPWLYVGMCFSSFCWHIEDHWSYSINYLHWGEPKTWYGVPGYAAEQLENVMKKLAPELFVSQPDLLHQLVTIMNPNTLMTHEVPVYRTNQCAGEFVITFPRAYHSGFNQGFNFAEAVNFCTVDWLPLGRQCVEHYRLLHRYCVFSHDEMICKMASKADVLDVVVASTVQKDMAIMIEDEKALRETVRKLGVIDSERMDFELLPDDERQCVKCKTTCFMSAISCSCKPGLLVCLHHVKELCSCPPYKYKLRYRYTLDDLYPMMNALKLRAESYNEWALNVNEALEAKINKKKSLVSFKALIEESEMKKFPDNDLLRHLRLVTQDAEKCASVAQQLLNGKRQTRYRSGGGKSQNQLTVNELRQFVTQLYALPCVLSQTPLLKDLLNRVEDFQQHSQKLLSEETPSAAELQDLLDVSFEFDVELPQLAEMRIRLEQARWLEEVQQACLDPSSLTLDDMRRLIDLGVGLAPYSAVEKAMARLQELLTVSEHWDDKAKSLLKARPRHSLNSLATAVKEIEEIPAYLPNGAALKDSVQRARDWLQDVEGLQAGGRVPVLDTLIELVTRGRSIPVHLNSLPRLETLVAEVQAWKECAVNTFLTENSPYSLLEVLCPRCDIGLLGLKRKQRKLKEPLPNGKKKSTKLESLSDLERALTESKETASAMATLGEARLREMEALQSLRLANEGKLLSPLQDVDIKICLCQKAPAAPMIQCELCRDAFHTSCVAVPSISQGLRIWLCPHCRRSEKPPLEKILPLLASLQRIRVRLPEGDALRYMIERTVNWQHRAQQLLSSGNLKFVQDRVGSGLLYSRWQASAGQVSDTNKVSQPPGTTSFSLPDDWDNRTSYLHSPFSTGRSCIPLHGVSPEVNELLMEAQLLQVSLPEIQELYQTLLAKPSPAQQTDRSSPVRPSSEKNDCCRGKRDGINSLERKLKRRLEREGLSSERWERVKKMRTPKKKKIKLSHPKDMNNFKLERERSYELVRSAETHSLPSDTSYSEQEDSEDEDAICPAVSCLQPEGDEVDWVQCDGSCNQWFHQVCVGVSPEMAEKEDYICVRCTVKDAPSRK
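Here, H3K4me3 peptide (12.5 µM in substrate mix) is demethylated by KDM5BΔAP, 200 nM final, after 10 min compound exposure. Formaldehyde product is coupled through FDH (0.25 U/mL in mix) to NADH fluorescence; 30-min ΔRFU feeds dose-response curves.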
SNCA expr inh = Primary qHTS assay for inhibitors of alpha-synuclein gene (SNCA) expression; HEK-293 SNCA-luciferase knock-in, luminescence, 24 h; Potency, µM (top dose mostly 57.2 µM), for inactives: top-dose activity change, negative = inhibition, actives largely listed as inhibitors; 140,000 tested, 0.17% active; AID 1671194, 2021;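 further: potency means the concentration at half of the fitted maximal effect; plate controls were DMSO cells for no effect and cell-free wells for full effect; nearly all actives have a fitted effect of over 45% in size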
Numbers without * were called inactive; ! = not active in a repeat; [ ] = another dose, or the depositor's remark. Unless noted, the call rests on the fitted dose curve; in most records, active means well fitted curve in the direction sought with a large enough effect; inconclusive means small, poorly fitted or top-dose-only effect, or another doubt; inactive means no such curve, though single readings can be large; an effect the other way counts as inactive or inconclusive.

For Cc1cccc(N2CC(O)=C(c3nc4ccccc4n3C)C2=N)c1C the results were KDM5B inhibitor inactive.
Screening CCOC(=O)C1CCN(C(=O)c2ccc3nc(-c4ccncc4)oc3c2)CC1 returned IP6K1 inh -8, SNCA viab count 5% and SNCA expr inh 16%.
COc1cccc(C(=O)N2C(C(=O)NCC3CCCO3)COC23CCC(C)CC3)c1 (configuration not stated) was read as IP6K1 inh -7, SNCA viab count -4%, KDM5B inhibitor inactive and SNCA expr inh 19%.
O=C1CC2(CCN(Cc3cccnc3)CC2)Oc2ccccc21 was read as IP6K1 inh 0, SNCA viab count 3%[87.6 µM], KDM5B inhibitor 35µM* and SNCA expr inh 23%[87.6 µM].
CN(Cc1ccco1)C(=O)c1cccc(S(=O)(=O)N2CCCCC2)c1 was read as KDM5B inhibitor inactive.
`COc1cc(OC)cc(C(=O)NCCn2ccn3nc(-c4cccc(OC)c4)cc3c2=O)c1` gave IP6K1 inh -13, SNCA viab count -14%, KDM5B inhibitor inconclusive and SNCA expr inh 39%.
O=S(=O)(N[C@H]1CO[C@H]2[C@@H]1OC[C@@H]2Nc1nccc(-c2cccs2)n1)c1cccs1 was read as IP6K1 inh 3, SNCA viab count -11%, KDM5B inhibitor 22µM* and SNCA expr inh -17%.
For Cn1c(=O)c2sccc2n2c(CCCC(=O)Nc3ccc(Cl)cc3)nnc12 the results were IP6K1 inh 2, SNCA viab count 5%, KDM5B inhibitor inactive and SNCA expr inh 17%.
`Cc1cc(S(=O)(=O)Nc2ccc(C(=O)N3c4ccccc4CC3C)cc2)ccc1F` (configuration not stated) gave KDM5B inhibitor inactive.
CN1CCC(N[C@H]2[C@H](O)[C@H](O)C[C@@H]2c2ccc(N3CCOCC3)nc2)CC1 was read as IP6K1 inh 1, SNCA viab count 8%[87.6 µM], KDM5B inhibitor 32µM* and SNCA expr inh 15%[87.6 µM].
`O=C(NCc1cccc(CNC(=O)C2CCCC2)c1)C1CCCC1` gave KDM5B inhibitor inactive.
For CN1Cc2cccn2CC1CNC(=O)C1(S(=O)(=O)c2ccc(Cl)cc2)CC1 (configuration not stated) the results were IP6K1 inh 14, SNCA viab count 6%, KDM5B inhibitor 14µM* and SNCA expr inh -18%.
`Cn1nnnc1-c1cccc(NCC(=O)NC2(C#N)CCCC2)c1` gave KDM5B inhibitor inactive.
O=C(Cc1cccs1)N1CCCC(Cc2nncn2CC2CC2)C1 (configuration not stated) was read as IP6K1 inh 3, SNCA viab count 11%, KDM5B inhibitor inactive and SNCA expr inh 13%.
`CCn1ccc(C(=O)N2CCC3(CC2)c2[nH]c4ccc(OC)cc4c2CCN3C)n1` gave IP6K1 inh 4, SNCA viab count 1%[12.5 µM], KDM5B inhibitor 22µM* and SNCA expr inh 21%.
For Cc1nc(C(=O)NC2CCN(c3ncccc3C#N)CC2)cs1 the results were IP6K1 inh 8, SNCA viab count 10%, KDM5B inhibitor 28µM* and SNCA expr inh 4%.
Screening O=C(c1cc(-c2cccs2)[nH]n1)N1CCc2c(nc3cc(-c4ccccc4)[nH]n3c2=O)C1 returned IP6K1 inh 37, SNCA viab count 3%, KDM5B inhibitor 32µM* and SNCA expr inh -5%.
COc1ccc(-c2nc3cc(C)ccc3cc2CN2CCC[C@H]2C(N)=O)cc1OC was read as IP6K1 inh 20, SNCA viab count -14%, KDM5B inhibitor inconclusive and SNCA expr inh -17%.
For CCC(C(=O)NCCn1ccn2nc(-c3ccc(OC)cc3)cc2c1=O)c1ccccc1 (configuration not stated) the results were IP6K1 inh -2, SNCA viab count -29%, KDM5B inhibitor 20µM* and SNCA expr inh 1%.
Screening CCc1noc(-c2cccn3c(CNC(=O)CCC4CCCC4)nnc23)n1 returned IP6K1 inh -5, SNCA viab count 12%, KDM5B inhibitor 28µM* and SNCA expr inh 11%.
`CN(C)c1ccc(-c2ccnc(N[C@H]3CO[C@H]4[C@@H]3OC[C@@H]4NC(=O)NCc3ccccc3)n2)cc1` gave IP6K1 inh 16, SNCA viab count 7%, KDM5B inhibitor 28µM* and SNCA expr inh 9%.
For COCCNc1ncc(-c2ccsc2)c2c1OCC2 the results were IP6K1 inh 6, SNCA viab count 5%[87.6 µM], KDM5B inhibitor 35µM* and SNCA expr inh 95%[87.6 µM].
Screening CCNC(=O)OC1CCN(C(=O)Nc2ccccc2)CC(=O)N(C)c2ccccc21 (configuration not stated) returned IP6K1 inh 1.
For COc1cccc(-c2cc3c(=O)n(CC(O)c4cccc(C#N)c4)ccn3n2)c1 (configuration not stated) the results were IP6K1 inh -8, SNCA viab count -13%, KDM5B inhibitor 22µM* and SNCA expr inh 80%.
Cc1ccc(Cl)cc1Nc1nnc(C(C)(C)C)c(=O)[nH]1 was read as KDM5B inhibitor inactive.
For COc1ccc(-c2ccc3c(c2)C(=O)N2CCN(C(=O)C4CCCCC4)C[C@@H]2C(=O)N3)cc1 the results were IP6K1 inh -8, SNCA viab count -9%, KDM5B inhibitor inconclusive and SNCA expr inh -22%.
`Cc1ccc(CC(=O)NC(C)C(=O)N2CCN(c3ccccn3)CC2)cc1` (configuration not stated) gave IP6K1 inh 9, SNCA viab count -5%, KDM5B inhibitor 28µM* and SNCA expr inh 4%.
COc1ccc(S(=O)(=O)N2C[C@@H]3C[C@H](C2)c2ccc(-c4ccc(OC(F)(F)F)cc4)c(=O)n2C3)cc1 was read as IP6K1 inh -3, SNCA viab count 0%, KDM5B inhibitor 28µM* and SNCA expr inh -10%.
For COCCNC(=O)Cn1nc(Cc2ccncc2)c2ccccc2c1=O the results were KDM5B inhibitor inactive.
Screening CCOC(=O)c1ccc(NC(=O)c2sc3nc4n(c(=O)c3c2C)CCC4)cc1 returned IP6K1 inh 7, SNCA viab count 3%, KDM5B inhibitor inactive and SNCA expr inh 27%.
`O=C1CO[C@H]2CN(Cc3ccncc3)C[C@H]2N1Cc1ccc(F)cc1` gave IP6K1 inh -11, SNCA viab count 0%[87.6 µM], KDM5B inhibitor 35µM* and SNCA expr inh 15%[87.6 µM].
